The text below walks through data of PubChem BioAssay (NCATS).

The nature of experiment [1]: qHTS assay for small molecule agonists of the antioxidant response element (ARE) signaling pathway (AID 651741; active = well fitted activation curve with a large enough effect in the signal ratio; the % refers to the signal ratio; also: potency is read from the fitted curve at half-maximal effect; as to activation: % of control where 0% means no effect). The method in brief:
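HepG2 ARE-bla reporter cells, 2,000/well; 5 h settle at 37 C/5% CO2; compound pin transfer (23 nL, DMSO); 16 h at 37 C; LiveBLAzer B/G FRET substrate, 2 h RT; fluorescence intensity read.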

Experiment [2] is described as follows: qHTS assay for small molecule activators of the p53 signaling pathway (AID 651743; active = well fitted activation curve with a large enough effect in the signal ratio, not every such curve was filed as active; the % refers to the signal ratio; also: potency is read from the fitted curve at half-maximal effect; as to activation: % of control where 0% means no effect). The note with it: HCT-116 p53RE-bla, beta-lactamase FRET ratio, 16 h; activation: stronger effect = higher value. The method in brief:
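Reporter: beta-lactamase driven by p53 response elements, stably integrated in HCT-116 cells. Cells seeded at 4,000/well, 5 h preincubation, compound (DMSO) 16 h at 37 C; B/G FRET substrate 2 h RT; fluorescence intensity read.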

A short description of experiment [3]: qHTS assay for small molecule activators of the nuclear factor-kappa B (NF-kB) signaling pathway (AID 651749; active = well fitted activation curve with a large enough effect in the signal ratio; the % refers to the signal ratio; also: % of control where 0% means no effect). The note with it: NF-kB-bla ME-180 cells, beta-lactamase FRET ratio, 16 h; stronger effect = higher value. An outline of the steps:
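NF-kB-bla ME-180 cells, 2,000/well; 23 nL compound or DMSO pinned; 16 hr, 37C/5% CO2; beta-lactamase FRET read-out.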

Experiment [4] is described as follows: qHTS assay for small molecule disruptors of the mitochondrial membrane potential - 1 hr assay (AID 651754; calls by dose curve; also: nearly all actives have a fitted effect of over 35% in size; also: potency is read from the fitted curve at half-maximal effect). The method in brief:
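In this qHTS format, a 1 hr compound treatment of HepG2 cells precedes Mito-MPS staining, and membrane potential is judged from aggregate (red) against monomer (green) fluorescence intensity.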

Experiment [5] is described as follows: qHTS assay for small molecule disruptors of the mitochondrial membrane potential - 5 hr assay (AID 651755; calls by dose curve; also: nearly all actives have a fitted effect of over 40% in size; also: potency is read from the fitted curve at half-maximal effect). An outline of the steps: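 Read-out: ratiometric Mito-MPS fluorescence, green monomer (ex 490/em 535) vs red mitochondrial aggregate (ex 540/em 590). HepG2 cells treated 5 hr at 37C before 30 min dye loading.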
Experiment [6] has as its target Tumor necrosis factor (Homo sapiens) (UniProt P01375). Briefly: qHTS assay to identify small molecules that stimulate Tumor Necrosis Factor-alpha (TNF-alpha) secretion (AID 651757; active = well fitted curve in the direction sought with a large enough effect in the signal ratio; the % refers to the signal ratio; also: 0% is about no effect). The method in brief: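 Using 3000 THP-1 cells per well, compounds and controls were applied for 17 hrs at 37 C. Detection followed with two labeled anti-TNF-alpha antibodies (cryptate donor, XL665 acceptor) for 3 hr at room temperature, measured by TR-FRET.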

A short description of experiment [7]: qHTS assay for environmental chemicals that activate the Aryl hydrocarbon Receptor (AhR) signaling pathway (AID 651777). Also: nearly all actives have a fitted effect of over 15% in size. Also: potency is read from the fitted curve at half-maximal effect. As to activation: % of control where 0% means no effect. The settings on record: 1A2-DRE human hepatoma cells, luciferase, 24 h; activation: stronger effect = higher value. The method in brief:
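Induction of CYP1A2 transcription through AhR is detected by luciferase in 1A2-DRE hepatoma cells. Compounds or DMSO act for 24 hr at 37 C before a 30 min One-Glo step at room temperature.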

The target in experiment [8] is Peroxisome proliferator-activated receptor alpha (Homo sapiens) (UniProt Q07869). Description: qHTS assay for small molecule agonists of the peroxisome proliferator-activated receptor alpha (PPARalpha) signaling pathway (AID 651778). Also: potency is read from the fitted curve at half-maximal effect. As to max response: % of control where 0% means no effect. The note with it: PathHunter PPARalpha complementation, chemiluminescence, 6 h; max response: stronger effect = higher value. The method in brief: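 Enzyme-fragment complementation assay in which ligand-bound PPARalpha translocates and forms an active enzyme that generates chemiluminescence. Cells were plated overnight, exposed to compound for 6 hr at 37 C, and then given detection reagent for 60 min at room temperature.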

Experiment [9] concerns the target Nuclear receptor ROR-gamma (Homo sapiens) (UniProt P51449). Briefly: qHTS assay for small molecule antagonists of the retinoid-related orphan receptor gamma (ROR-gamma) signaling pathway (AID 651802). Also: nearly all actives have a fitted effect of over 60% in size. Also: potency is read from the fitted curve at half-maximal effect. An outline of the steps: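 Doxycycline-induced reporter activity in engineered CHO cells (TET-inducible ROR, RORE-LUC) was measured by luminescence after 16hr compound exposure at 37C.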

Experiment [10] is described as follows: Cytotoxicity counterscreen for NFkB agonists and antagonists (AID 624476).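 Also: cells exposed to compound for 48 hours; % is scaled to controls: 0 for no effect and ±100 for the full control effect.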
A short description of experiment [11]: Cell Proliferation Assay against the TMD8 Cell Line (AID 651645).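 Also: cells exposed to compound for 48 h before reading.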 The settings on record: TMD8 DLBCL cell line proliferation/viability; at 46.1 µM (top of the series). The method in brief:
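Viability by CellTiter-Glo after 48 h compound exposure of 500 log-phase TMD8 cells per well (RPMI, 5% FBS). Percent activity scaled between DMSO (100%) and 9.2 uM final bortezomib (0%).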

The nature of experiment [12]: Cell Proliferation Assay against the HBL1 Cell Line (AID 651646).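 Also: cells exposed to compound for 48 h before reading.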 The note with it: HBL1 DLBCL cells; at 46.1 µM (top of the series). The method in brief:
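HBL1, 500 cells/well, RPMI no phenol red + 5% FBS; cpd pinned, 48 h 37C/5% CO2; CellTiter-Glo, 15 min RT, luminescence. % activity: DMSO = 100%, bortezomib 9.2 uM final = 0%.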

Experiment [13] can be described thus: Cell Proliferation Assay against the TMD8 Cell Line (Caspase readout at 16 hrs) (AID 651712). Also: potency is read from the fitted curve at half-maximal effect. The method in brief:
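Caspase-Glo luminescence after 16 h compound exposure of TMD8 cells, 37 °C, 5% CO2. Medium: RPMI without phenol red, 5% FBS. Normalisation: DMSO = 0%, bortezomib 9.2 uM final = 100%.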

The nature of experiment [14]: Cell Proliferation Assay against the TMD8 Cell Line (Caspase readout at 8 hrs) (AID 651713). Also: potency is read from the fitted curve at half-maximal effect. An outline of the steps:
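Luminescent caspase 3/7 assay; TMD8 cells, 8 h treatment at 37C, 5% CO2. Normalisation: DMSO 0%, 9.2 uM bortezomib 100%.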

Experiment [15] can be described thus: qHTS Assay for Identification of Small Molecule Antagonists for NFkB Signaling Pathway. (AID 624479; calls by dose curve;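 also: pathway stimulated with TNF alpha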; also: potency is read from the fitted curve at half-maximal effect).

Where “and” joins values, the source holds several entries; their conditions need not be identical. Equal values may be shown once. Records with an inconclusive call do not appear. Calls of active or inactive are those of the source. Unless noted, calls follow the shape of the dose curve; as a rule, active = well fitted curve in the direction sought with a large enough effect; inconclusive = small, poorly fitted or top-dose-only effect, or another doubt; inactive = no such curve, though single readings can be large; an effect the other way counts as inactive or inconclusive.

Peroxisome proliferator-activated receptor alpha (Homo sapiens), sequence (Q07869 whole entry, looked up, the tested form may be a part): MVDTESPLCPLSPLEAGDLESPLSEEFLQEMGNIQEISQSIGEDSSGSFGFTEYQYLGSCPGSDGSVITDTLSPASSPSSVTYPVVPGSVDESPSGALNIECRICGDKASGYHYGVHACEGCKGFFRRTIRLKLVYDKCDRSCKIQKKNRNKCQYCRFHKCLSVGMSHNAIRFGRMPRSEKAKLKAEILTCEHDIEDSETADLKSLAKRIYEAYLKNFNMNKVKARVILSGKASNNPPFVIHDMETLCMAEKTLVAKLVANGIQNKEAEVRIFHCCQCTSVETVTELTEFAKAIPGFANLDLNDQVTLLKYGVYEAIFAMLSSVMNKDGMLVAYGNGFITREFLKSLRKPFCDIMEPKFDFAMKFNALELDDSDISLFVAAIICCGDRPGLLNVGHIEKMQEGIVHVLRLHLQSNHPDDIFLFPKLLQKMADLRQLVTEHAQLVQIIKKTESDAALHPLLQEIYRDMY
Tumor necrosis factor (Homo sapiens), sequence (P01375 whole entry, looked up): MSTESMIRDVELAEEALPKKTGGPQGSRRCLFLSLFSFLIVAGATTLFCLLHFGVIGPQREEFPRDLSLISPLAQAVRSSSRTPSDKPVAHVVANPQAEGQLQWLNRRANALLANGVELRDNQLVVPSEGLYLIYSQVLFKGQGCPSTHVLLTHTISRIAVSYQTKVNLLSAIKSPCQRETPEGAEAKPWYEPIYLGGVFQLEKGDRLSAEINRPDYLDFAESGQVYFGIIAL
Nuclear receptor ROR-gamma (Homo sapiens), sequence (P51449 whole entry, looked up): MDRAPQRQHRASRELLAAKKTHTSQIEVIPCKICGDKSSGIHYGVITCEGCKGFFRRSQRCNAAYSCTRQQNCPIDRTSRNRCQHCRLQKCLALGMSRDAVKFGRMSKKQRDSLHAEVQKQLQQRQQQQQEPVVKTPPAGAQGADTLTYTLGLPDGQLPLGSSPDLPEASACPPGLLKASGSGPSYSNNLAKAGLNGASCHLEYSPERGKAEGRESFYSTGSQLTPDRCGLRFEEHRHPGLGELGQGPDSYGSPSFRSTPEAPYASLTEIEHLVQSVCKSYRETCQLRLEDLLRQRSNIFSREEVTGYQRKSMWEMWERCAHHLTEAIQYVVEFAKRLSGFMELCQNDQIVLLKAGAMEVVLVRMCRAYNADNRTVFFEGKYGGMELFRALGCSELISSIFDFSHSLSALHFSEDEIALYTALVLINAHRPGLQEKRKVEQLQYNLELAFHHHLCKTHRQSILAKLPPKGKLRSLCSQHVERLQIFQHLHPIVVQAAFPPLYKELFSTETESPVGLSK

For the molecule `N[C@@H](Cc1ccc(N(CCCl)CCCl)cc1)C(=O)O`, the Potency in experiment [1] is 54.5 µM (active) and 42.2 µM (active); in [2], 39.8 µM (active) and 25.1 µM (active); in experiment [9], 26.6 µM (active). The activation in experiment [3] was 3.45% (inactive) and -0.304% (inactive); in experiment [7], 3.17% (inactive) and 3.79% (inactive). Further, the Potency entry in experiment [4] and in [5] was “inactive” in each case. Further, in [6], the molecule was called inactive. Further, the max response in experiment [8] is -0.479% (inactive) and -0.609% (inactive).

`C[C@@H]1[C@@H](CC(C[C@H]2O[C@@H]3O[C@]4(C)CC[C@@H]5[C@H](C)CC[C@@H]([C@H]2C)[C@@]35OO4)C[S+](=O)([O-])c2ccc(COC(=O)N(C)C)cc2)O[C@@H]2O[C@]3(C)CC[C@H]4[C@H](C)CC[C@@H]1[C@@]24OO3` (some centres not stated): the Potency entry in experiment [10] and in experiment [14] was “inactive” each time. In addition, the viability (% of control) in experiment [11] was found to be 5.05%. Further, in experiment [12], the viability, percent of control came to 39.8%. Further, the Potency in [13] was 0.209 µM (active).

In the case of `CO[C@@H](C(=O)N1Cc2[nH]nc(NC(=O)c3ccc(N4CCN(C)CC4)cc3)c2C1)c1ccccc1`, the Potency in experiment [15] is 11.9 µM (active); in [13] it was 13.2 µM (active); in experiment [14], 16.6 µM (active). Besides, the viability, percent of control in [12] amounted to 77.1%.

For `COc1ccc(C(=O)c2c(C)n(CCN3CCOCC3)c3ccccc23)cc1`, the Potency entry in experiment [10] and in experiment [15] was “inactive” in each case. Moreover, in experiment [11], the viability (% of control) was determined as 18.8%. Further, in experiment [12], the viability, percent of control was found to be 50.4%. Besides, the Potency in [13] was 20.9 µM (active); in [14] it was 26.4 µM (active).

For the molecule `CC(=O)Oc1ccccc1C(=O)Nc1ncc([N+](=O)[O-])s1`, the Potency in experiment [1] is 18.8 µM (active); in [2], 12.6 µM (active); in [4], 7.5 µM (active); in experiment [5] it was 6.68 µM (active); in [7] it was 0.708 µM (active).

On to `CNC(=O)c1ccc(N2C(=S)N(c3ccc(C#N)c(C(F)(F)F)c3)C(=O)C23CCC3)cc1F`, for which the Potency result in [10], in experiment [15] and in experiment [14] was “inactive” in each case. In addition, the viability (% of control) in experiment [11] is 71.2%. The viability, percent of control in experiment [12] was determined as 77.6%.

For the molecule `CCOP(=S)(OCC)Oc1cc(C)nc(C(C)C)n1`, the Potency entry in experiment [1], in experiment [4], in experiment [5] and in experiment [9] was “inactive” each time. The activation in [2] is -0.592% (inactive) and 3.54% (inactive); in experiment [3], -0.534% (inactive) and -0.189% (inactive); in experiment [7], 1.79% (inactive) and 0.131% (inactive). In addition, the outcome in experiment [6] was inactive. For the same molecule, the max response in [8] was -5.15% (inactive) and -1.07% (inactive).

`Cc1sc2c(c1C)C(c1ccc(Cl)cc1)=N[C@@H](CC(=O)OC(C)(C)C)c1nnc(C)n1-2`: the Potency result in experiment [10] was “inactive”. For the same molecule, the viability (% of control) in [11] worked out at 2.73%. The viability, percent of control in [12] turned out to be 13.5%. Further, the Potency was 0.469 µM (active) in [13] and 23.5 µM (active) in experiment [14].

Turning to `CC(C)(C)CC(C)(C)c1ccc(O)cc1`, the activation in [2] was 1.12% (inactive). The Potency in experiment [8] is 25.1 µM (active).

On to `Cc1cc(SCc2sc(-c3ccc(C(F)(F)F)c(F)c3)nc2C)ccc1OCC(=O)O`, for which the viability (% of control) in experiment [11] came to 80.8%. In experiment [12], the viability, percent of control was 93.2%. Moreover, the Potency result in experiment [14] is “inactive”. Also, the figures for the Potency in experiment [1] and in experiment [8] were 68.6 µM (active) and 2 µM (active), respectively. Further, the activation is -3.79% (inactive) in experiment [3] and 14.6% (inactive) in experiment [7].
